PubChem BioAssay AID1852 (Sanford-Burnham Center for Chemical Genomics, 2009)
Out of some 2,500 compounds screened, about 1,100 (44%) were called active. So high a share suggests a set chosen from earlier hits. The list shows a part of the results. Unmarked numbers belong to inactive results.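 The calls were made as follows: active = inhibition above 50% at 4 µM in the single-point screen; inactive = inhibition of 50% or less.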

Assay: blockers of TNF-a NF-kB luciferase induction – cell-based, HEK293T NF-kB-Luc, luminescence, selectivity assay for NOD1/NOD2 signaling inhibitor project, primary screen (AID 1852)
Details: TNF-a induced, 14 h, at 4 µM, stronger effect = higher value
With `O=C(CSc1nc2nc(-c3cccs3)cc(C(F)(F)F)c2c(=O)[nH]1)Nc1ccc(F)c(F)c1` the inhibition was 86% (active). In the case of `Cc1ccc(C(=O)Nc2ccccc2C(=O)O)cc1S(=O)(=O)Nc1ccccc1`, the inhibition is reported as 76.6% (active). `NS(=O)(=O)c1ccc(Sc2nc3ccccc3s2)c([N+](=O)[O-])c1` showed an inhibition of 35.3%. In the case of `CCOc1ccc(C(=O)/C=C/c2cc(OC)c(OC)c(OC)c2)cc1`, the inhibition is reported as 9.7%. For `COc1cccc(-n2nnnc2S(C)(=O)=O)c1`, the inhibition was 79.5% (active). `CC(C)(C)NC(=S)N/N=C/c1cc(Br)c(O)c(Br)c1` showed an inhibition of 34.5%. Compound `COc1cccc(-c2nc(CS(=O)(=O)CC(=O)NCCc3ccccc3)c(C)o2)c1` has an inhibition of 11.1%. Compound `O=C(c1[nH]ncc1-c1cccc(Br)c1)C1CO1` (centres undefined) has an inhibition of 33.6%. In the case of `COc1ccc(C2=Nn3c([n+](C)c4ccccc43)SC2)cc1`, the inhibition is reported as 32.8%. Compound `Cc1ccc(Nc2nc(N)nc(CCl)n2)cc1` has an inhibition of -3.9%. In the case of `COc1cccc(/C=C/c2ccc3cccc(O)c3n2)c1OC`, the inhibition is reported as -20%. Compound `COc1ccc(OC)c(NC(=O)CSc2ncnc3c2cnn3-c2ccccc2Cl)c1` has an inhibition of 36.9%. With `O=C(Nc1nnc(-c2ccccc2Cl)o1)c1ccc(S(=O)(=O)N2CCCCCC2)cc1` the inhibition was 93.9% (active). With `Cc1ccc(S(=O)(=O)Nc2cccc3ncccc23)s1` the inhibition was 96.4% (active). In the case of `C/C(=N\NC(=O)c1ccc(Br)cc1)C1C(=O)c2ccccc2C1=O`, the inhibition is reported as -12.6%. For `CN(c1ccccc1)S(=O)(=O)c1ccc(NC(=O)c2nc(S(C)(=O)=O)ncc2Cl)cc1`, the inhibition was 60.4% (active). Work on `O=C(N/N=C/c1cc(Cl)c(O)c(Cl)c1)c1cc2c(ccc3ccccc32)o1` yielded an inhibition of 42.9%. For `Cc1ccc(OCCN2CCN(c3ncnc4sc(C)c(C)c34)CC2)cc1`, the inhibition was 63% (active). In the case of `Cc1c(C)c2ccc(OCC(=O)Nc3ccccn3)c(C)c2oc1=O`, the inhibition is reported as 76.2% (active). In the case of `O=C(O)CCn1cc(/C=C\C(=O)c2ccc(Cl)cc2)c(-c2cccc(Br)c2)n1`, the inhibition is reported as 77.2% (active). For `CCc1ccc(-c2nc(CSCC(=O)N3CCN(c4ccccn4)CC3)c(C)o2)cc1`, the inhibition was 73.1% (active). With `COc1ccc2cc3c(N)nn(C(=O)c4ccccc4[N+](=O)[O-])c3nc2c1` the inhibition was 79.5% (active). For `O=C(Nc1ccc(N2CCN(C(=O)c3ccccc3)CC2)cc1)c1ccc([N+](=O)[O-])o1`, the inhibition was 25.2%. With `C/C=C/Cn1c(SCCCc2ccccc2)nc2c1c(=O)[nH]c(=O)n2C` the inhibition was 5.5%. With `O=C(NC(NNc1ccc([N+](=O)[O-])cc1)(C(F)(F)F)C(F)(F)F)c1ccc(Cl)cc1` the inhibition was 50.3% (active). `COc1ccccc1/C=C1\S/C(=N/NC(=O)c2cccc(Br)c2)NC1=O` gave an inhibition of -30.6%. In the case of `CS(=O)(=O)N1CCC(C(=O)Nc2cc(Cl)c(Cl)cc2Cl)CC1`, the inhibition is reported as 30.2%. For `COc1cccc(-c2nnc3n2N=C(C(C)(C)C)CS3)c1`, the inhibition was 96.3% (active). For `NC(=S)n1[nH]c(-c2ccc([N+](=O)[O-])cc2)c(N=Nc2cccc(Cl)c2)c1=O`, the inhibition was 86.9% (active). With `Cc1ccc(NC2=C/C(=N\S(=O)(=O)c3cccs3)c3ccccc3C2=O)c(C)c1` the inhibition was 102% (active). With `COc1cccc2sc(Nc3nc(-c4ccccn4)cs3)nc12` the inhibition was 102% (active). In the case of `CCCCCCCCCn1c2c(c(=N)c3c1CCC3)CCCC2`, the inhibition is reported as 91.2% (active). For `CCc1cc(C(=O)NC2CCCN(Cc3ccccc3F)C2)n(C)n1` (centres undefined), the inhibition was 57.5% (active). Compound `COc1ccc(NC(=O)c2cc(N3C(=O)C4C5CCC(C5)C4C3=O)ccc2Cl)c(OC)c1` (centres undefined) has an inhibition of 30.6%. Compound `C=CCn1c(SCC(=O)Nc2sccc2C(N)=O)nc2sc(CC)cc2c1=O` has an inhibition of 44.9%. Compound `COc1ccccc1N1CCN(c2ncc(C(=O)N3CCN(c4cccc(Cl)c4)CC3)c3ccccc23)CC1` has an inhibition of 21.9%. With `O=c1cc(C(F)(F)F)[nH]c2ccc(C(F)(F)F)cc12` the inhibition was 73.1% (active). For `COc1ccc(CCNC(=S)NC2CCN(Cc3ccccc3)CC2)cc1OC`, the inhibition was 43.5%. `c1ccc(CCCNc2ncccn2)cc1` gave an inhibition of 19%. With `COc1ccc(-n2ncc3c(N(C)C4CCCCC4)ncnc32)cc1` the inhibition was 23.2%. For `N#Cc1c2ccc(O)cc2n2ccccc12`, the inhibition was 70% (active). With `COc1ccc(-c2c(C(F)(F)F)[nH]n3c(=O)cc(-c4ccccc4)nc23)cc1` the inhibition was 55.7% (active). For `COc1ccccc1-c1cc(C(F)(F)F)nc(S(=O)(=O)CCCC(=O)Nc2cccnc2Cl)n1`, the inhibition was 37.1%. For `O=[N+]([O-])c1ccc(/C=N/N=C/c2ccc([N+](=O)[O-])o2)o1`, the inhibition was 83% (active). Compound `Cc1csc(NC(=O)c2cc([N+](=O)[O-])cc([N+](=O)[O-])c2)n1` has an inhibition of -6.5%. In the case of `CCN1/C(=C/C=C/C=C/C=C/c2sc3ccccc3[n+]2CC)Sc2ccccc21`, the inhibition is reported as 62.2% (active). In the case of `CC1=Nc2ccccc2/C1=C/c1sc(=N)n(-c2nccs2)c1O`, the inhibition is reported as 99.2% (active). Work on `COc1ccc(N(Cc2cc(=O)[nH]c3ccccc23)C(=O)CCl)cc1` yielded an inhibition of 21.4%. For `O=C(O)CCC(=O)Nc1cccc(-c2csc(-c3ccccc3)n2)c1`, the inhibition was 41.9%. Compound `Cc1cccc(Nc2ncnc3onc(-c4cccc(Cl)c4)c23)c1C` has an inhibition of 15.5%. `COc1ccccc1CN(C)C(=O)c1cc(-c2cc(OC)c(OC)c(OC)c2)nc2ccccc12` showed an inhibition of 20.3%. For `CSc1cccc(NS(=O)(=O)c2ccc3c(c2)CCN3C(C)=O)c1`, the inhibition was 25%. With `COc1ccc(S(=O)(=O)Nc2cc(SCC(=O)O)c(O)c3ccccc23)cc1` the inhibition was 98.3% (active). With `CC1=C/C(=N\OS(=O)(=O)c2ccccc2)C=CC1=O` the inhibition was 57.4% (active). In the case of `CCOC(=O)/C=C/C(=O)Nc1cccc([N+](=O)[O-])c1`, the inhibition is reported as 72.3% (active). In the case of `Clc1ccccc1C1=Nn2c(nnc2-c2ccncc2)SC1`, the inhibition is reported as 84.4% (active). For `N#C/C(=N\Nc1cccc(C(F)(F)F)c1)C(=O)c1csc(-c2cccnc2)n1`, the inhibition was 80.5% (active). In the case of `O=C(CN1CCOCC1)Nc1nc(-c2ccc3c(c2)CCN3S(=O)(=O)c2ccccc2)cs1`, the inhibition is reported as -1%. With `CN(C(=O)C(C)(C)C)c1ccc(OCC(=O)N2CCc3ccccc3C2)cc1` the inhibition was 41.9%. `COc1ccc(OC)c(Nc2c3c(nc4ccccc24)CCC3)c1` gave an inhibition of 49.6%. In the case of `O=C(NC(=C(Cl)Cl)S(=O)(=O)c1ccc(Cl)cc1)c1ccccc1`, the inhibition is reported as 97.1% (active). For `COc1ccc(-c2cc(=O)oc3c(C)c(O)ccc23)cc1`, the inhibition was 91.8% (active). `CC1CCN(C(=O)c2ccc(S(=O)(=O)Cc3cccc(F)c3)c([N+](=O)[O-])c2)CC1` gave an inhibition of 16.5%. In the case of `N#CC1=C(N)C(C#N)(C#N)C(c2cccnc2)C2CC(c3ccccc3)CC=C12` (centres undefined), the inhibition is reported as 83.6% (active).
